Data reported in PubChem BioAssay AID743280 (The Scripps Research Institute Molecular Screening Center, 2014).
About 680 (34%) of roughly 2,000 compounds were called active. A selection follows. Unmarked numbers belong to inactive results.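 How the source made its calls: active means mean inhibition across triplicates above the hit cutoff set in the earlier primary screen (cut at about 19% in these data); inactive means the rest.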

These compounds were tested against Group 3 secretory phospholipase A2 (Homo sapiens) (UniProt Q9NZ20) (assay: HGIII-sPLA2 enzyme inhibition – biochemical, QFRET, triplicate, confirmation (AID 743280;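 further: 0% = enzyme with DMSO and 100% = DMSO wells lacking enzyme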)). Conditions: recombinant hGIII-sPLA2, BODIPY PC-A2 QFRET fluorescence; at 12.2 µM; stronger effect = higher value.
Sequence of Group 3 secretory phospholipase A2 (Homo sapiens) (Q9NZ20 whole entry, looked up): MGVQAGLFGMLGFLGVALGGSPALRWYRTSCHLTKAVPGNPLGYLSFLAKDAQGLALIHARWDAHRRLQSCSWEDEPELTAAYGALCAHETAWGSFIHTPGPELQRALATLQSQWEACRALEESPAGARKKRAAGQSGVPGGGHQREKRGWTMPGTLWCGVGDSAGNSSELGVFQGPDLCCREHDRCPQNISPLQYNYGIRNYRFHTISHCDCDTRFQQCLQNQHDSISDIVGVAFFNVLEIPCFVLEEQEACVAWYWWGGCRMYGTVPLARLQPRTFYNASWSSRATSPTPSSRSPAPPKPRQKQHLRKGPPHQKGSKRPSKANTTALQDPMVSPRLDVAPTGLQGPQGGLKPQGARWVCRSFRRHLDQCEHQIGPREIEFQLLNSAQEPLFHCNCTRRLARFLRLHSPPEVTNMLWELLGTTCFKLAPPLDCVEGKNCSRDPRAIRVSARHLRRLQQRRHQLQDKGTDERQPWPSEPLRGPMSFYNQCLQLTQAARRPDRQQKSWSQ
`CC(=O)NC(c1cccs1)c1cc(Br)c2cccnc2c1O` (stereo not given) was tested, and the inhibition was 19.7% (active). With `Cc1ccc(S(=O)(=O)N2CCOCC2)cc1C(=O)NC(=S)N(Cc1ccccc1)C(C)C` the inhibition was 21.7% (active). `O=C(CSc1nc2ccccc2n1Cc1ccccc1)NNC(=S)Nc1ccccc1` gave an inhibition of 15.2%. In the case of `C/C(=N\NC(=O)CSc1nc2ccccc2c(=O)n1-c1ccccc1C)c1cccs1`, the inhibition is reported as -11%. `Cc1c(NC(=S)NCc2ccc(F)cc2)cccc1[N+](=O)[O-]` was tested, and the inhibition was 3.91%. With `Nc1ccc2c(c1)C(O)c1ccc(Cl)cc1-2` (stereo not given) the inhibition was 26.1% (active). With `C=CCn1c(C23CC4CC(CC(C4)C2)C3)n[nH]c1=S` the inhibition was 27.1% (active). With `Cc1ccc2sc(NNC(=O)c3ccc4c(c3)OCCO4)nc2c1C` the inhibition was 38.7% (active). For `CCCCn1c(N)c(N(CCOC)C(=O)COc2c(C)cccc2C)c(=O)[nH]c1=O`, the inhibition was 10.8%. Compound `CC(C(=O)Nc1ccccc1-c1ccccc1)N1CCOCC1` (stereo not given) has an inhibition of 3.12%. Work on `Cc1ccc(C2CC(c3cccc(C)c3)n3nc(N)nc3N2)cc1` (stereo not given) yielded an inhibition of 6.67%. Compound `COc1ccccc1OCCn1c(SCC(N)=O)nc2ccccc21` has an inhibition of 13.8%. With `CC(Oc1ccc2ccccc2c1)C(=O)NNC(=S)NC(=O)c1ccco1` (stereo not given) the inhibition was 22.6% (active). With `CCCCOc1ccc(CSC(=N)N)cc1[N+](=O)[O-]` the inhibition was 25.2% (active). `Cc1ccc(NC(=S)NNC(=O)CSc2nnc(SCc3ccccc3Cl)s2)cc1` gave an inhibition of 3%. With `O=C(NNc1ccccn1)c1ccc(Cl)nc1` the inhibition was 25.9% (active). Compound `CCN(Cc1ccccc1)C(=O)CN1C(=S)NC(C)(C)CC1C` (stereo not given) has an inhibition of 8.88%. For `Cn1cc(Cl)c(C(=O)NNC(=S)Nc2cccc(Cl)c2)n1`, the inhibition was 42.3% (active). In the case of `CCOC(=O)NC(=O)/C(C#N)=C\c1ccccc1`, the inhibition is reported as -5.62%. `CC(=O)c1nnn(-c2ccc(Cl)cc2C#N)c1C` showed an inhibition of 1.06%. For `Oc1ccc2ccccc2c1N=Nc1nccs1`, the inhibition was 47.5% (active). With `COc1ccc(C(=O)NC(=S)NNC(=O)c2c(-c3ccccc3)noc2C)cc1` the inhibition was 35.4% (active). With `COc1ccc2c(c1)c(=Cc1ccc(N(C)C)cc1)c1cc(-c3ccccc3)[n+](C)n12` the inhibition was 45.1% (active). In the case of `CCc1cc(-c2n[nH]c(=S)n2CC(C)C)cs1`, the inhibition is reported as 24.9% (active). `CN(C)S(=O)(=O)c1cccc(NC(=S)N/N=C/C(=O)c2ccccc2)c1` was tested, and the inhibition was 33.4% (active). `CCOC12CC(C)(C)CC(C)(CC3=C1C(=O)CC(C)(C)C3)C2` (stereo not given) showed an inhibition of 0.63%. In the case of `Brc1ccccc1C1Nc2cccc3cccc(c23)N1`, the inhibition is reported as 58.1% (active). `C#CCCCc1nc2ccccc2c(=O)n1N` gave an inhibition of 1.47%. `COCCCNC(=O)CNC(=S)N(Cc1cc(OC)c(OC)c(OC)c1)C1CCCC1` gave an inhibition of 7.62%. `CCOc1ccc(Br)cc1CSC(=N)N` was tested, and the inhibition was 26% (active). `CC(C)CC(=O)NC(=S)NNC(=O)c1cccc([N+](=O)[O-])c1` was tested, and the inhibition was 31.6% (active). In the case of `Cc1cccc(-n2cnc(C(=O)NNC(=S)Nc3ccccc3)c2)n1`, the inhibition is reported as 46.5% (active). With `COc1ccc(NC(=O)C2C3C=CC(C3)C2C(=O)NCc2ccccn2)c(OC)c1` (stereo not given) the inhibition was 1.31%. In the case of `Cc1cc(NCCc2c[nH]c3ccccc23)ccc1Oc1cccnc1`, the inhibition is reported as 10.5%. `O=C(NNC(=S)NC1CC2CCC1C2)c1ccc(Cl)cc1` (stereo not given) was tested, and the inhibition was 22.9% (active). For `O=C(/C=C/c1c(Cl)cccc1Cl)NCc1ccccc1`, the inhibition was 3.51%. In the case of `Cc1[nH]c(N)nc(=S)c1CCCNc1ccccc1`, the inhibition is reported as 18.5%. `COc1cc(/C=N/n2c(C)n[nH]c2=S)ccc1OCc1ccccc1` showed an inhibition of 6.69%. With `CCCCn1c(=S)[nH]c2ccccc2c1=O` the inhibition was 12.9%. `Cc1cccc(NC(=S)NCCN(C2CCCCC2)C2CCCC2)c1` gave an inhibition of 15.1%. In the case of `C/C(=N/NC(=O)c1cc(Cl)ccc1O)C12CC3CC(CC(C3)C1)C2`, the inhibition is reported as 15.1%. In the case of `N=C(N)SCc1cccc2ccccc12`, the inhibition is reported as 23.3% (active). In the case of `O=C(Nc1cccc(F)c1)c1cc(-c2ccco2)nc2ccccc12`, the inhibition is reported as 9.4%. `Cn1c2c(c(=O)n(C)c1=O)C1c3ccccc3OCC1C(C)(C)O2` (stereo not given) gave an inhibition of -1.2%. Work on `Cc1c(C(=O)N/N=C/c2ccccc2)[nH]c2c([N+](=O)[O-])cccc12` yielded an inhibition of -5.71%. Compound `CC(NC(=O)COC(=O)Cn1cc(C(F)(F)F)ccc1=O)c1ccccc1` (stereo not given) has an inhibition of 0.6%. Work on `Nc1[nH]c(C(=O)c2ccccc2)c(-c2ccc(Br)cc2)c1C(=O)NC1CC1` yielded an inhibition of 12.2%. `CC(C)c1cc(C(=O)N/N=C/c2ccoc2)c(O)c(C(C)C)c1` was tested, and the inhibition was 9.71%. In the case of `O=C1C(=O)N(Cc2ccc(-c3ccsc3)cc2)c2ccc(OC(F)(F)F)cc21`, the inhibition is reported as 32.9% (active). For `Cc1ccccc1NC(=O)C1CCN(c2ncccn2)CC1`, the inhibition was -1.34%. In the case of `S=C(NNC(=S)NC1CC2CCC1C2)NC1CC2C=CC1C2` (stereo not given), the inhibition is reported as 22.1% (active). `COc1ccc(C(=O)Nc2sc(C)c(C)c2CN2CCOCC2)cc1` gave an inhibition of 8%. With `Cc1cccc(N2CCN(c3ccc(NC(=O)/C=C\C(=O)O)cc3)CC2)c1` the inhibition was 7.11%. Work on `NS(=O)(=O)c1ccc(CCNC(=O)NC2CCCCC2)cc1` yielded an inhibition of -1.05%. `NC(c1csc(NC(=O)Nc2ccccc2Oc2ccccc2)n1)c1ccccc1Cl` (stereo not given) was tested, and the inhibition was 8.22%. `O=C(NNC(=S)Nc1ccc(F)cc1)[C@H]1C[C@@H]1c1ccccc1` was tested, and the inhibition was 35.9% (active). With `COc1ccccc1OCC(=O)OCn1c(SC)nnc(C)c1=O` the inhibition was -3.63%. For `CCOC(=O)C1(Cc2cccc(OC)c2)CCCN(C(=O)CCSC)C1` (stereo not given), the inhibition was 2.05%. In the case of `O=C(NNC(=S)NC1CCCCC1)c1ccccc1Cl`, the inhibition is reported as 31.4% (active). `Cc1sc2nc(SCC(=O)c3ccc(O)c(O)c3)n(Cc3ccco3)c(=O)c2c1C` gave an inhibition of -10.3%. `CCCCCCCCCCOC(=O)C[N+](C)(C)CC1CCCCC1O` (stereo not given) showed an inhibition of 4.96%. In the case of `CC(=O)/C(=N\Nc1ccc(Cl)cc1Cl)Sc1cccc2cccnc12`, the inhibition is reported as -6.23%. `O=C(NC(=S)Nc1ncccn1)c1ccccc1Br` showed an inhibition of 10.1%. Compound `CCc1cccc(CC)c1NC(=S)NCc1ccc2[nH]c(C)cc2c1` has an inhibition of -6.2%. For `C/C(=N\NC(=S)Nc1ccc(C)cc1)c1cc2ccccc2o1`, the inhibition was 40.2% (active). In the case of `COc1cc(NS(=O)(=O)c2ccc3ccccc3c2)c2ncccc2c1`, the inhibition is reported as 11%. In the case of `O=C(OC12CC3CC(CC(C3)C1)C2)c1ccc(NCc2cc(O)ccc2O)cc1`, the inhibition is reported as 42.8% (active). `CC(C)=CCCC1(C)C=Cc2c(ccc3c2[nH]c2cc(O)c(C)cc23)O1` (stereo not given) showed an inhibition of -8.08%. `Cc1ccc(C2Nc3ccccc3C(=O)N2CCN2CCNC2=O)cc1` (stereo not given) showed an inhibition of -3.41%. `CC(C)c1ccc(Nc2nnc(SCC(=O)c3nnc(-c4ccccc4)o3)s2)cc1` was tested, and the inhibition was 6.4%. Work on `Cc1cc(-n2nc(C)cc2C)n2ncc(-c3ccccc3)c2n1` yielded an inhibition of 14.7%. With `Cc1cc(-c2n[nH]c(=S)n2-c2ccc(C)c(C)c2)no1` the inhibition was 24.4% (active). Compound `C/C(=N\Nc1ccc(Cl)nn1)c1ccccc1O` has an inhibition of 7.83%. Compound `CCNC(=S)Nc1ccc(OC(F)(F)F)cc1` has an inhibition of 10.7%. `CC(=O)Oc1ccc2c(c1)C(=O)c1ccccc1C2=O` gave an inhibition of 1.09%. Work on `Nc1ccc(Nc2ccccc2)cc1` yielded an inhibition of 17.8%. For `N#CC1(Nc2ccc(-c3ccc(Cl)cc3)cc2)CCCC1`, the inhibition was 24.4% (active). In the case of `CCOc1ccc2[nH]c(=S)sc2c1`, the inhibition is reported as 27.4% (active). In the case of `Cc1cccc(C)c1NC(=O)CN1C(=O)C(C)Oc2ccccc21` (stereo not given), the inhibition is reported as 3.96%. `NC(Cc1ccccc1)c1csc(Nc2cc(Oc3ccccc3)ncn2)n1` (stereo not given) was tested, and the inhibition was 9.47%. With `CC(C)(c1ccccc1)c1ccc(OCCN)cc1` the inhibition was 0.24%. In the case of `CSc1ccc(NC(=O)/C=C/C(=O)O)cc1`, the inhibition is reported as -0.31%. With `COc1ccnc(NC(=S)N2CCN(c3ncc(C(F)(F)F)cc3Cl)CC2)c1` the inhibition was 19%. With `COc1ccc(Cl)cc1C(=O)NNC(=S)NC1CCCC1` the inhibition was 38.5% (active). Work on `CCOc1ccc(/C=N/NC(N)=S)cc1` yielded an inhibition of 12.7%. `S=c1[nH]nc(-c2ccco2)n1/N=C/c1ccccc1` was tested, and the inhibition was 13.8%. `COc1cc(OC)cc(C2=Cc3ccccc3C(CC(=O)c3ccco3)N2c2ccc(-c3cnc(OC)nc3)cc2)c1` (stereo not given) was tested, and the inhibition was 1.48%. `O=C(COc1ccc(S(=O)(=O)NCc2ccccc2)cc1)N1CCOCC1` was tested, and the inhibition was -1.27%. Work on `COc1cccc(NC(C)=[N+](C)CCNS(=O)(=O)c2ccc(Cl)cc2)c1` yielded an inhibition of -1.54%. With `O=C(NNC(=S)Nc1ccc(Br)cc1Cl)c1ccco1` the inhibition was 32.4% (active). `O=C(NN1C(=O)C2C3C=CC(C3)C2C1=O)c1ccco1` (stereo not given) gave an inhibition of 1.65%. In the case of `CN(CC(=O)Nc1ccc(N2CCOCC2)cc1)CC(=O)Nc1ccccc1[N+](=O)[O-]`, the inhibition is reported as -2.32%. `Cc1nnc(Sc2nc3c(c(=O)[nH]c(=O)n3C)n2Cc2ccccc2)s1` showed an inhibition of -3.34%. `CC1=CC(C)(C)NC(=S)N1c1ccccc1` showed an inhibition of 14.3%. Compound `C=CCNc1scc(-c2ccccc2)[n+]1CC=C` has an inhibition of 10.9%. For `c1ccc(C2=Nc3cccc4cccc(c34)N2)cc1`, the inhibition was 50.5% (active). In the case of `CC[C@]1(O)C[C@@H]2CN(CCc3c([nH]c4ccccc34)[C@@](C(=O)OC)(c3cc4c(cc3OC)N(C)[C@H]3[C@@](O)(C(=O)OC)[C@H](OC(C)=O)[C@]5(CC)C=CCN6CC[C@]43[C@@H]65)C2)C1`, the inhibition is reported as 10.2%. In the case of `O=C(CCl)NNc1cccc(Cl)n1`, the inhibition is reported as 74.6% (active). In the case of `COc1ccc(C(N)c2csc(NC(=O)Nc3cccc(C(F)(F)F)c3)n2)cc1` (stereo not given), the inhibition is reported as 23% (active). `Cc1ccc(-c2csc(NNC(=O)c3ccccc3)n2)cc1` was tested, and the inhibition was 56.7% (active). Work on `CCN(CC(=O)NC1CCS(=O)(=O)C1)S(=O)(=O)c1ccccc1` (stereo not given) yielded an inhibition of -6.89%. For `CSC1=NN(c2ccccc2)CN(c2ccccc2)N1C`, the inhibition was 25.6% (active). In the case of `COCCn1c(SCC(=O)Nc2cc(OC)ccc2OC)nc2c(c1=O)SC(C)C2` (stereo not given), the inhibition is reported as -3.55%. `COC(=O)C(C)n1cnc2c(nnn2-c2ccc(F)cc2)c1=O` (stereo not given) was tested, and the inhibition was 1.8%. For `CC(C)(C)c1cc2cccnc2n1Cc1cccc(F)c1`, the inhibition was 13.1%. `O=C(N/N=C/c1cc(Cl)cc([N+](=O)[O-])c1O)C(O)(c1ccccc1)c1ccccc1` was tested, and the inhibition was 35.7% (active). Compound `Cc1c(Cl)cccc1NC(=S)NCc1ccc2c(c1)OCO2` has an inhibition of 13.1%. With `COc1ccc(C(=O)NNC(=S)NC(=O)c2ccccc2)cc1` the inhibition was 22.1% (active). `NC[C@H](Cc1ccccc1)NCCc1cc(C(F)(F)F)cc(C(F)(F)F)c1` was tested, and the inhibition was 23.4% (active). In the case of `CN(C)c1ccc(NC(=O)NC2CCCCN(Cc3ccc(Cl)cc3)C2=O)cc1` (stereo not given), the inhibition is reported as 6.59%.
